Experiment [1] concerns the target Cellular tumor antigen p53 (Homo sapiens) (UniProt P04637). The experiment in a line: Primary qHTS for small molecule compounds that upregulate eGFP-tagged delta133p53alpha (in N-terminal) cells. (AID 2060322). Further: nearly all actives have a fitted effect of over 75% in size. Further: potency means the concentration at half of the fitted maximal effect.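 On activation: series mostly up to about 56 µM; 0% = DMSO vehicle and 100% = reference activator.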 The following applies: NCI-H358 eGFP-delta133p53alpha fluorescence, 24 h; activation: hits give high values. A digest of the protocol: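 NCI-H358 cells pre-induced 24 h with 10 ng/ml doxycycline to express N-terminal eGFP-delta133p53alpha, then dosed 24 h at 37C without doxycycline; fixed, Hoechst-stained, GFP intensity by laser scanning cytometry, normalized to DMSO (0%) and 57.5 uM 5-azacytidine (100%).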

Experiment [2] deals with Aldehyde dehydrogenase, mitochondrial (Homo sapiens) (UniProt P05091). The experiment in a line: qHTS for Inhibitors of the Aldehyde Dehydrogenase Family (ALDH2) Confirmatory screens (AID 2061303; active means well fitted inhibition curve with a large enough effect; title and protocol of this record describe different tests; further: nearly all actives have a fitted effect of over 45% in size; further: potency means the concentration at half of the fitted maximal effect). Background: Quantitative high-throughput screening tests each substance at several concentrations.
The nature of experiment [3]: qHTS for Inhibitors of the Aldehyde Dehydrogenase Family (ALDH1A2, ALDH1A3, ALDH2, ALDH3A1) (AID 2061307). Further: nearly all actives have a fitted effect of over 50% in size.
Experiment [4] has as its target Aldehyde dehydrogenase, mitochondrial (Homo sapiens) (UniProt P05091). The experiment in a line: qHTS for Inhibitors of the Aldehyde Dehydrogenase Family (ALDH2) Primary screen (AID 2061308). Further: nearly all actives have a fitted effect of over 55% in size. Further: potency means the concentration at half of the fitted maximal effect.
In experiment [5] the target is Retinaldehyde dehydrogenase 3 (Homo sapiens) (UniProt P47895). The experiment in a line: qHTS for Inhibitors of the Aldehyde Dehydrogenase Family (ALDH1A3) Confirmatory screens (AID 2061311). Further: nearly all actives have a fitted effect of over 60% in size. Further: potency means the concentration at half of the fitted maximal effect.
For experiment [6] the target is unchanged. The experiment in a line: qHTS for Inhibitors of the Aldehyde Dehydrogenase Family (ALDH1A3) Primary screen (AID 2061315). Further: potency means the concentration at half of the fitted maximal effect.
The target in experiment [7] is Aldehyde dehydrogenase 1A1 (Homo sapiens) (UniProt P00352). The experiment in a line: qHTS for Inhibitors of the Aldehyde Dehydrogenase Family (ALDH1A1) Confirmatory screens (AID 2061316). Further: nearly all actives have a fitted effect of over 65% in size. Further: potency means the concentration at half of the fitted maximal effect.
A short description of experiment [8]: BET inhibitor-based combinations targeting novel dependencies in MECOM-rearranged (r) AML: SET-2 cell line (AID 2202231). Further: nearly all actives have a fitted effect of over 35% in size. Further: potency means the concentration at half of the fitted maximal effect.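 On viability: plate controls were DMSO treated cells for no effect and wells without cells for full effect.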 To be noted: SET-2 AML cells viability, CellTiter-Glo luminescence, 48 h; viability: hits give low values, concentration not given here. A digest of the protocol: (§1)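 AML cell lines seeded at 500 cells/well, treated with 11-point dose curves for 48 h. Viability by CellTiter-Glo luminescence, normalised to DMSO and empty wells; activity expressed as AUC and per-cell-line Z-transformed AUC.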
(ATP-based viability assays read luminescence as a measure of living cells.)

Experiment [9] is described as follows: BET inhibitor-based combinations targeting novel dependencies in MECOM-rearranged (r) AML: OCI-AML3 cell line (AID 2202232). Further: nearly all actives have a fitted effect of over 35% in size. Further: potency means the concentration at half of the fitted maximal effect. To be noted: Potency: OCI-AML3 viability. A digest of the protocol: as §1
A short description of experiment [10]: BET inhibitor-based combinations targeting novel dependencies in MECOM-rearranged (r) AML: MV-4-11 cell line (AID 2202233). Further: nearly all actives have a fitted effect of over 45% in size. Further: potency means the concentration at half of the fitted maximal effect. In outline:
(§2)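 Cells at 500/well were exposed for 48 hr to MIPE v5.0 drugs as 11-point dose curves. Viability was read by CellTiter-Glo luminescence and normalized to DMSO and empty-well controls. Activity was expressed as AUC and per-cell-line Z-AUC.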

A short description of experiment [11]: BET inhibitor-based combinations targeting novel dependencies in MECOM-rearranged (r) AML: HNT-34 cell line (AID 2202234). Further: nearly all actives have a fitted effect of over 35% in size. Further: potency means the concentration at half of the fitted maximal effect. A digest of the protocol: as §2
A short description of experiment [12]: BET inhibitor-based combinations targeting novel dependencies in MECOM-rearranged (r) AML: UCSD-AML1 cell line (AID 2202235). Further: nearly all actives have a fitted effect of over 40% in size. Further: potency means the concentration at half of the fitted maximal effect. A digest of the protocol: as §2
The nature of experiment [13]: BET inhibitor-based combinations targeting novel dependencies in MECOM-rearranged (r) AML: AML-191 cell line (AID 2202236; further: nearly all actives have a fitted effect of over 35% in size; further: potency means the concentration at half of the fitted maximal effect). In outline:
as §1

A short description of experiment [14]: BET inhibitor-based combinations targeting novel dependencies in MECOM-rearranged (r) AML: AML-194 cell line (AID 2202237; further: nearly all actives have a fitted effect of over 40% in size; further: potency means the concentration at half of the fitted maximal effect). In outline:
as §1

For experiment [15], the target named is Retinal dehydrogenase 2 (Homo sapiens) (UniProt O94788). The experiment in a line: qHTS for Inhibitors of the Aldehyde Dehydrogenase Family (ALDH1A2) Confirmation screens (AID 2061314). Further: nearly all actives have a fitted effect of over 65% in size. Further: potency means the concentration at half of the fitted maximal effect.
Experiment [16] deals with Retinaldehyde dehydrogenase 3 (Homo sapiens) (UniProt P47895). The experiment in a line: qHTS for Inhibitors of the Aldehyde Dehydrogenase Family (ALDH1A3) Validation screen (AID 2061312). Further: on the % scale 0 is the no-effect control and ±100 the full control effect; nearly all actives have a fitted effect of over 45% in size.

Structures are written as SMILES. Where “and” joins values, the source holds several entries; their conditions need not be identical. Equal entries are not always repeated. Inconclusive results are not listed. Values without a mark were called inactive. Calls of active or inactive are those of the source. Unless noted, the call rests on the fitted dose curve; in most records, active means well fitted curve in the direction sought with a large enough effect; inconclusive means small, poorly fitted or top-dose-only effect, or another doubt; inactive means no such curve, though single readings can be large; an effect the other way counts as inactive or inconclusive.

Usually viability stands for a read-out of living cells in per cent, often relative to untreated cells.

Cellular tumor antigen p53 (Homo sapiens), sequence (P04637 whole entry, looked up): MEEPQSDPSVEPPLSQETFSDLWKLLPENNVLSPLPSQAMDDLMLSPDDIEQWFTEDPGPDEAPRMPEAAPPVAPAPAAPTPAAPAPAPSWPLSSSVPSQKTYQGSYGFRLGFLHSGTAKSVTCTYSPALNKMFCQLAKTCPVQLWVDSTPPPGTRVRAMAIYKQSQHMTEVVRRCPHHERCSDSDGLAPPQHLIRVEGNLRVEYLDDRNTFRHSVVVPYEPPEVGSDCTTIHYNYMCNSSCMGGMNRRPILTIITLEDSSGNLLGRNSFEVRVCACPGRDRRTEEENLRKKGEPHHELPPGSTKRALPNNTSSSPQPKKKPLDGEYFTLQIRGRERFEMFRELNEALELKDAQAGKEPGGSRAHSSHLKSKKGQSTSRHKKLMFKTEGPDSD

For `CC(C(=O)O)c1ccc2c(c1)CC(=O)c1ccccc1S2` (configuration not stated), the activation in [1] is 0.619% and -1.69% and -1.43%. The Potency entry in experiment [2], in experiment [3], in experiment [4], in experiment [5], in experiment [6] and in experiment [7] was “inactive” each time. Moreover, the Potency entry in experiment [9], in experiment [10], in experiment [11], in experiment [12], in experiment [13] and in experiment [14] was “inactive” each time. In experiment [8], the viability was 114%.
In the case of `CCOC(=O)[C@H](CCc1ccccc1)N[C@@H](C)C(=O)N1C(=O)N(C)C[C@H]1C(=O)O`, the activation in experiment [1] was 12.6% and 0.333%. The Potency result in experiment [2], in experiment [3], in [4], in experiment [5], in experiment [15] and in [6] was “inactive” in each case. The Potency result in experiment [7] was “inactive”.
With `CC(C)Nc1cc(-c2c[nH]c(C(=O)N[C@H](CO)c3cccc(Cl)c3)c2)c(Cl)cn1`, the Potency was 4.26 µM (active) in [1]; 20.9 µM (active) in [8]; 2.35 µM (active) in experiment [9]; 13.2 µM (active) in experiment [10]; 4.68 µM (active) in experiment [11]; 7.42 µM (active) in experiment [12]. Further, the Potency in experiment [13] was 7.42 µM (active); in experiment [14] it was 8.33 µM (active). The Potency result in [2], in experiment [3], in experiment [4], in experiment [5] and in experiment [6] was “inactive” in each case.
With `O=C(O)c1ccc(N2C(=O)/C(=C/c3ccc(-c4ccc([N+](=O)[O-])cc4)o3)C=C2c2ccccc2)cc1`, the activation in experiment [1] was 24.3%. Also, the Potency is 1.59 µM (active) in [2]; 11.3 µM (active) in experiment [3]; 3.98 µM (active) in [4]; 20.1 µM (active) in experiment [5]; 5.65 µM (active) in experiment [15]; 3.18 µM (active) in experiment [7].
On to `CC1(C)C[C@H]2C=C(C=O)[C@]3(C(=O)O)C[C@]3(C)[C@H]2C1`, for which the activation in experiment [1] was 18.8%. Further, the Potency entry in experiment [2], in [3], in experiment [4], in experiment [5], in experiment [15] and in [6] was “inactive” in each case. Further, the Potency entry in experiment [7] was “inactive”.
`CCC(C)C(N)C(=O)NCCN1CCOCC1` (configuration not stated): in [1], the activation is 23%. In addition, the Potency result in experiment [2], in experiment [3], in experiment [4], in experiment [5], in [15] and in [6] was “inactive” each time. For the same molecule, the Potency entry in [7] is “inactive”.
`O=C1C(c2c(O)[nH]c3ccccc23)=Nc2ccccc21`: the activation in experiment [1] was -10.6% and 17.7%. Further, the Potency result in experiment [2], in experiment [3], in experiment [4], in [5], in [6] and in experiment [7] was “inactive” in each case. Besides, the Potency entry in experiment [9], in experiment [11], in experiment [12], in experiment [13] and in experiment [14] was “inactive” throughout. Also, the viability in experiment [8] was 103%.
`NCCCCN(Cc1nc2ccccc2[nH]1)[C@H]1CCCc2cccnc21`: the activation in experiment [1] is 1.43%. Also, the Potency entry in experiment [2], in experiment [3], in experiment [4], in [16], in experiment [15] and in experiment [6] was “inactive” in each case. For the same molecule, the Potency entry in [7] was “inactive”.
Turning to `O=C(O)c1cccc(-c2noc(-c3ccccc3F)n2)c1`, in experiment [1], the activation was 19.2% and 2.33% and 1.9%. Also, the Potency result in [2], in [4] and in experiment [15] was “inactive” each time. Further, the Potency was 0.302 µM (active) in [3]; 0.159 µM (active) in experiment [5]; 0.316 µM (active) in experiment [6]; 20.9 µM (active) in experiment [8]; 18.6 µM (active) in experiment [12]; 20.9 µM (active) in experiment [13].
With `NC(=O)c1cccc(-c2cc(OC(=O)NC3CCCCC3)ccc2O)c1`, the activation in [1] was 7%. For the same molecule, the Potency entry in experiment [2], in [4], in experiment [5] and in [6] was “inactive” in each case. In addition, the Potency in experiment [3] was 10.1 µM (active).
For `C/C(=N\N=C(N)N)c1cc(NC(=O)CCCCCCCCC(=O)Nc2cc(/C(C)=N/N=C(N)N)cc(/C(C)=N/N=C(N)N)c2)cc(/C(C)=N/N=C(N)N)c1`, the Potency in [1] is 26.9 µM (active). For the same molecule, the Potency entry in [2], in [3], in [4], in experiment [5], in [6] and in experiment [7] was “inactive” in each case.
With `COc1cccc(OC)c1C(=O)N[C@@H]1C(=O)N2[C@@H]1SC(C)(C)[C@@H]2C(=O)O`, the activation in experiment [1] was -33.3% and -3%. Besides, the Potency entry in experiment [2], in experiment [3], in [4], in [5], in experiment [15] and in experiment [6] was “inactive” in each case. In experiment [7], the Potency entry was “inactive”.
As to `CC(C)c1c(-c2cnn(C(C)(C)C)c2)nc2c(C#N)c[nH]n2c1=O`, the activation in experiment [1] was 11.2%. Besides, the Potency result in [2], in experiment [3], in experiment [4], in [5], in [6] and in experiment [7] was “inactive” in each case.
Consider `CCOc1ccc(Cc2nc(-c3c(C)nc4ccccn34)cs2)cc1`, for which the activation in [1] is -8.33%. Moreover, the Potency was 12.6 µM (active) in [2], 11.2 µM (active) in experiment [3], 14.1 µM (active) in experiment [5] and 6.34 µM (active) in experiment [7]. Besides, the Potency entry in experiment [4] and in experiment [6] was “inactive” throughout.
Take `O=C(CCl)Nc1cccc(NC2=NS(=O)(=O)c3ccccc32)c1`: the Potency in [1] is 26.9 µM (active); in experiment [15] it was 1.01 µM (active); in experiment [7], 12.7 µM (active); in experiment [8] it was 26.3 µM (active); in experiment [9] it was 10.5 µM (active); in [10], 16.6 µM (active). For the same molecule, the Potency is 5.25 µM (active) in experiment [11], 8.33 µM (active) in experiment [13] and 13.2 µM (active) in [14]. The Potency result in experiment [2], in [3], in [4], in experiment [5] and in [6] was “inactive” throughout.
With `CCNC(=O)OC1CCN(c2nncc3cc(OC)c(OC)cc23)CC1`, in experiment [1], the activation was -7.67%. Moreover, the Potency entry in experiment [2], in experiment [3], in experiment [4], in [5], in experiment [15] and in experiment [6] was “inactive” each time. Further, the Potency entry in experiment [7] was “inactive”.
For the molecule `N[C@H]1Cc2ccccc2N(O)C1=O`, in experiment [1], the activation was 13.7%. Further, the Potency result in [2], in [3], in experiment [4], in [5], in experiment [15] and in [6] was “inactive” throughout. Besides, the Potency result in [7] is “inactive”.
Turning to `CCOc1ccc(Nc2nc(-c3c(C)nc4ccccn34)cs2)cc1`, the activation in experiment [1] is -3.9% and 0%. Also, the Potency was 15.8 µM (active) in experiment [2]; 7.94 µM (active) in experiment [3]; 0.132 µM (active) in experiment [8]; 0.0833 µM (active) in [9]; 0.105 µM (active) in [10]; 0.0934 µM (active) in experiment [12]. Besides, the Potency is 0.0833 µM (active) in experiment [13] and 0.332 µM (active) in [14]. Also, the Potency entry in [4], in experiment [16], in experiment [15] and in [6] was “inactive” throughout.

These data come from PubChem BioAssay (NCATS).
